About 8,800 targets were measured; listed, in parts, are those with a hit and a random draw of the rest. About 0.5% of all pairs of compound and target were hits. A number with no mark means an inactive call.
What was measured:
Assay in all cases: log2 fold change, soluble protein after heating vs DMSO (PISA); higher = thermal stabilisation; K562 lysate, 10 uM; active = over 0.2 and 3.5 SD of the protein, either way, in both replicates (recomputed)
lapatinib = compound: CS(=O)(=O)CCNCc1ccc(-c2ccc3ncnc(Nc4ccc(OCc5cccc(F)c5)c(Cl)c4)c3c2)o1 [lapatinib]
Summary of the method: (§1)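 K562 pellets were dounce-homogenised in PBS pH 7.4 containing 1 mM MgCl2, and the crude extract, at 1 mg/mL protein, was exposed to 10 μM compound for 30 min. Aliquots were heated for 3 min across 48°C-58°C, pooled, brought to 0.5% NP-40 at 4°C and spun at 21,000xg for 90 min, with the supernatant taken as soluble protein. TMTpro 16plex LC-MS/MS with equalised channel sums quantified that protein. Values are log-two fold changes in thermal stability relative to solvent controls, taken from duplicates.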

pictilisib = compound: CS(=O)(=O)N1CCN(Cc2cc3nc(-c4cccc5[nH]ncc45)nc(N4CCOCC4)c3s2)CC1 [pictilisib]
Summary of the method: as §1

crizotinib = compound: C[C@@H](Oc1cc(-c2cnn(C3CCNCC3)c2)cnc1N)c1c(Cl)ccc(F)c1Cl [crizotinib]
Summary of the method: as §1

[1] = compound: C[C@H](C1=CC=C(C=C1)C(=O)NC2=C3C=CNC3=NC=C2)N
Summary of the method: as §1

duvelisib = compound: C[C@H](Nc1ncnc2nc[nH]c12)c1cc2cccc(Cl)c2c(=O)n1-c1ccccc1 [duvelisib]
Summary of the method: as §1

gandotinib = compound: Cc1cc(Nc2cc(CN3CCOCC3)c3nc(C)c(Cc4ccc(Cl)cc4F)n3n2)n[nH]1 [gandotinib]
Summary of the method: as §1

tozasertib = compound: Cc1cc(Nc2cc(N3CCN(C)CC3)nc(Sc3ccc(NC(=O)C4CC4)cc3)n2)n[nH]1 [tozasertib]
Summary of the method: as §1

doramapimod = compound: Cc1ccc(-n2nc(C(C)(C)C)cc2NC(=O)Nc2ccc(OCCN3CCOCC3)c3ccccc23)cc1 [doramapimod]
Summary of the method: as §1

bafetinib = compound: Cc1ccc(NC(=O)c2ccc(CN3CC[C@H](N(C)C)C3)c(C(F)(F)F)c2)cc1Nc1nccc(-c2cncnc2)n1 [bafetinib]
Summary of the method: as §1

[2] = compound: Cc1cccc(CC(=O)N2CCc3c2ccc(-c2cn(C)c4ncnc(N)c24)c3F)n1
Summary of the method: as §1

nilotinib = compound: Cc1cn(-c2cc(NC(=O)c3ccc(C)c(Nc4nccc(-c5cccnc5)n4)c3)cc(C(F)(F)F)c2)cn1 [nilotinib]
Summary of the method: as §1

[3] = compound: Cc1nc(Nc2n[nH]c3c2CN(C(=O)N[C@H](CN(C)C)c2ccccc2)C3(C)C)c2sccc2n1
Summary of the method: as §1

dasatinib = compound: Cc1nc(Nc2ncc(C(=O)Nc3c(C)cccc3Cl)s2)cc(N2CCN(CCO)CC2)n1 [dasatinib]
Summary of the method: as §1

[4] = compound: Cc1ncc(-c2ccnc(Nc3ccc(S(C)(=O)=O)cc3)n2)n1C(C)C
Summary of the method: as §1

[5] = compound: Cn1cc(-c2ccc3c(c2)CCN3C(=O)Cc2cccc(C(F)(F)F)c2)c2c(N)ncnc21
Summary of the method: as §1

quisinostat = compound: Cn1cc(CNCC2CCN(c3ncc(C(=O)NO)cn3)CC2)c2ccccc21 [quisinostat]
Summary of the method: as §1

tipifarnib = compound: Cn1cncc1[C@@](N)(c1ccc(Cl)cc1)c1ccc2c(c1)c(-c1cccc(Cl)c1)cc(=O)n2C [tipifarnib]
Summary of the method: as §1

[6] = compound: NC(=O)Nc1cc(-c2cccc(F)c2)sc1C(=O)N[C@H]1CCCNC1
Summary of the method: as §1

[7] = compound: NC(=O)c1cnc(N[C@@H]2CCCC[C@@H]2N)nc1Nc1cccc(-n2nccn2)c1
Summary of the method: as §1

[8] = compound: NC1(c2ccc(-c3nc4ccn5c(=O)[nH]nc5c4cc3-c3ccccc3)cc2)CCC1
Summary of the method: as §1

Sequence of UniProt P52895 (P52895 whole entry, looked up): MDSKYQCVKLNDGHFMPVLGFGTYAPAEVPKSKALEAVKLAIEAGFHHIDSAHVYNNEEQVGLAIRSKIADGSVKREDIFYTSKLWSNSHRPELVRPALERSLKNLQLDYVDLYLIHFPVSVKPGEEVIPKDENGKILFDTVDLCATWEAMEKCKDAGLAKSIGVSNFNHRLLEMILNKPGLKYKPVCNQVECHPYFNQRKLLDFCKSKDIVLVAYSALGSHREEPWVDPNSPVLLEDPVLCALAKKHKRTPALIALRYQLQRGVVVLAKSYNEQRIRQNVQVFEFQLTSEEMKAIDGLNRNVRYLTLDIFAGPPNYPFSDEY
Sequence of UniProt P35573 (P35573 whole entry, looked up): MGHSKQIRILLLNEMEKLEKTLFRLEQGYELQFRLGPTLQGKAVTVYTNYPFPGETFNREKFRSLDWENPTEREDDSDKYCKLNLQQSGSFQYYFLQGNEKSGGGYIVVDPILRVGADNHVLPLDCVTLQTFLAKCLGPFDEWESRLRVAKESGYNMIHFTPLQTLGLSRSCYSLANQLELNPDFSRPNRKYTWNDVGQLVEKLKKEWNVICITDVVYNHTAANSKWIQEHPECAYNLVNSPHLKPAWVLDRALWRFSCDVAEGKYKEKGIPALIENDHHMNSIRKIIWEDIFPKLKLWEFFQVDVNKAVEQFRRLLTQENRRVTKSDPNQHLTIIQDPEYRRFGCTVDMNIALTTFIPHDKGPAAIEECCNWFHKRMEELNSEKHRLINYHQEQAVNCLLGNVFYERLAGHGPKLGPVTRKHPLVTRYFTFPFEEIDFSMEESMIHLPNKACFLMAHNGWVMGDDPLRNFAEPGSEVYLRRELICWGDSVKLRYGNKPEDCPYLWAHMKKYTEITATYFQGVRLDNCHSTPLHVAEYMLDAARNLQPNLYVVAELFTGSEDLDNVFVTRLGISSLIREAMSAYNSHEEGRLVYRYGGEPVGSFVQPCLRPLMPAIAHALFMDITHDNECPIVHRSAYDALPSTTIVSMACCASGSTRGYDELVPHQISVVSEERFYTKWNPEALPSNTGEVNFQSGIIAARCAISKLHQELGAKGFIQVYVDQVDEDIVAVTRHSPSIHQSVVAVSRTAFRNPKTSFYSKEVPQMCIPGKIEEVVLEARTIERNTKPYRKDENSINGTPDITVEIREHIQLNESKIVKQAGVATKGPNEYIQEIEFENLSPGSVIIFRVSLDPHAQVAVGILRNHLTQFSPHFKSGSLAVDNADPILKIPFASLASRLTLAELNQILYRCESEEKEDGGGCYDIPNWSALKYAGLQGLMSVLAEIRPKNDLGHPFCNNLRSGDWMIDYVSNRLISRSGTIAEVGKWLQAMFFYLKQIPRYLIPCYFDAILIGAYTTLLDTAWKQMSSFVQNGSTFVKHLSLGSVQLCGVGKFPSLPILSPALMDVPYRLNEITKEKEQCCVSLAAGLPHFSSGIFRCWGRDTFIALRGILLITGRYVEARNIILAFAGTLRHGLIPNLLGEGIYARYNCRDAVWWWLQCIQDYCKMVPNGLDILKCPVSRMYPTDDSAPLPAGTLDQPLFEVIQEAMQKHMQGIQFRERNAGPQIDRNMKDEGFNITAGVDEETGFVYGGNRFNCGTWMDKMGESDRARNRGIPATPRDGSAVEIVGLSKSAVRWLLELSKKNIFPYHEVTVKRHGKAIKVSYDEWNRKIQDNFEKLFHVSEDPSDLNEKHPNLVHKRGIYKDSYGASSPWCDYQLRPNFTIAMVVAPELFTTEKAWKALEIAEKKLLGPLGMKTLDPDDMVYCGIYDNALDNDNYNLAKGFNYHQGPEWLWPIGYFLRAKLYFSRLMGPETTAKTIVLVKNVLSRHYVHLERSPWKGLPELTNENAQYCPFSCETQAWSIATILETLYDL
Sequence of UniProt Q8N6T3 (Q8N6T3 whole entry, looked up): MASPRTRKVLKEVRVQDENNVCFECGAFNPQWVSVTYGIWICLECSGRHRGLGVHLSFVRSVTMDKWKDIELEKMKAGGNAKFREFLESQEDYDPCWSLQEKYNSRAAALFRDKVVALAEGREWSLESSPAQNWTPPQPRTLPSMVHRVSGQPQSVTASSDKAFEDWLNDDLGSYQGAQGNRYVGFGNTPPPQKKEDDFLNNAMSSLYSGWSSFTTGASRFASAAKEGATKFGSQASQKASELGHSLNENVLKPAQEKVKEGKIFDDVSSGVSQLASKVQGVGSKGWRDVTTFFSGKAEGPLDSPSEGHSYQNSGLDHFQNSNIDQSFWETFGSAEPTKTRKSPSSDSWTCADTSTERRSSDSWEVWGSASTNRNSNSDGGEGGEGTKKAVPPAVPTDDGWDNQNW
Sequence of UniProt Q9NWB6 (Q9NWB6 whole entry, looked up): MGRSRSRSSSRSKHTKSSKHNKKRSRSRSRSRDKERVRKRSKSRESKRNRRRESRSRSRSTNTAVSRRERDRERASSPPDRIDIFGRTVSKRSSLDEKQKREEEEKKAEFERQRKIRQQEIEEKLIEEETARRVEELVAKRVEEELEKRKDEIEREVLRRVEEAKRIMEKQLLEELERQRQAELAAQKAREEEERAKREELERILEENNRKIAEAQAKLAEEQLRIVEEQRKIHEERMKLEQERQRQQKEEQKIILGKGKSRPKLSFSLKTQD
Sequence of UniProt Q9UNA0 (Q9UNA0 whole entry, looked up): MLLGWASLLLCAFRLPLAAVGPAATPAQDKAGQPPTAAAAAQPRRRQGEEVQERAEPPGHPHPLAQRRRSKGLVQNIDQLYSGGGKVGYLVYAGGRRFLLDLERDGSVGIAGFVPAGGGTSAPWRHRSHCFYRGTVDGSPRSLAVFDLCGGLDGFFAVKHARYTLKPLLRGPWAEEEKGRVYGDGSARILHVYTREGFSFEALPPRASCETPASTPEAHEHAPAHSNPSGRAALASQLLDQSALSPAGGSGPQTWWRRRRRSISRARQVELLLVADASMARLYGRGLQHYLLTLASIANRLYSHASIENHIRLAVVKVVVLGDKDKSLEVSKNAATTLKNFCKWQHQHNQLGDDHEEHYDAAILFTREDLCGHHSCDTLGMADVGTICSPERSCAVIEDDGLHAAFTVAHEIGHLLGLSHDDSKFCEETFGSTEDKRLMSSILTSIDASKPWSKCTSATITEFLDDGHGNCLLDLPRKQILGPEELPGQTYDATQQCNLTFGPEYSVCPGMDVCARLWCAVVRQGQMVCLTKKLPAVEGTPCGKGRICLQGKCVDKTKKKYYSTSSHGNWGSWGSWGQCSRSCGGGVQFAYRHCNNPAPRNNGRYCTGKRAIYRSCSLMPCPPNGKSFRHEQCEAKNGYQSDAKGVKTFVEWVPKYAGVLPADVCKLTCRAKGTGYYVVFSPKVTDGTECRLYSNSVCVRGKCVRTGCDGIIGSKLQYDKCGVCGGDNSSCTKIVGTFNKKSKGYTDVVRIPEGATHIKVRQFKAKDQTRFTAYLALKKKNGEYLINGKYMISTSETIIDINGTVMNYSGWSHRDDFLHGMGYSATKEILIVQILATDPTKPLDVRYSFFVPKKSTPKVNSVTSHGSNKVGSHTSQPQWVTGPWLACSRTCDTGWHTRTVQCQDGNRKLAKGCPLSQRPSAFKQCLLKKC
Sequence of UniProt O14617 (O14617 whole entry, looked up): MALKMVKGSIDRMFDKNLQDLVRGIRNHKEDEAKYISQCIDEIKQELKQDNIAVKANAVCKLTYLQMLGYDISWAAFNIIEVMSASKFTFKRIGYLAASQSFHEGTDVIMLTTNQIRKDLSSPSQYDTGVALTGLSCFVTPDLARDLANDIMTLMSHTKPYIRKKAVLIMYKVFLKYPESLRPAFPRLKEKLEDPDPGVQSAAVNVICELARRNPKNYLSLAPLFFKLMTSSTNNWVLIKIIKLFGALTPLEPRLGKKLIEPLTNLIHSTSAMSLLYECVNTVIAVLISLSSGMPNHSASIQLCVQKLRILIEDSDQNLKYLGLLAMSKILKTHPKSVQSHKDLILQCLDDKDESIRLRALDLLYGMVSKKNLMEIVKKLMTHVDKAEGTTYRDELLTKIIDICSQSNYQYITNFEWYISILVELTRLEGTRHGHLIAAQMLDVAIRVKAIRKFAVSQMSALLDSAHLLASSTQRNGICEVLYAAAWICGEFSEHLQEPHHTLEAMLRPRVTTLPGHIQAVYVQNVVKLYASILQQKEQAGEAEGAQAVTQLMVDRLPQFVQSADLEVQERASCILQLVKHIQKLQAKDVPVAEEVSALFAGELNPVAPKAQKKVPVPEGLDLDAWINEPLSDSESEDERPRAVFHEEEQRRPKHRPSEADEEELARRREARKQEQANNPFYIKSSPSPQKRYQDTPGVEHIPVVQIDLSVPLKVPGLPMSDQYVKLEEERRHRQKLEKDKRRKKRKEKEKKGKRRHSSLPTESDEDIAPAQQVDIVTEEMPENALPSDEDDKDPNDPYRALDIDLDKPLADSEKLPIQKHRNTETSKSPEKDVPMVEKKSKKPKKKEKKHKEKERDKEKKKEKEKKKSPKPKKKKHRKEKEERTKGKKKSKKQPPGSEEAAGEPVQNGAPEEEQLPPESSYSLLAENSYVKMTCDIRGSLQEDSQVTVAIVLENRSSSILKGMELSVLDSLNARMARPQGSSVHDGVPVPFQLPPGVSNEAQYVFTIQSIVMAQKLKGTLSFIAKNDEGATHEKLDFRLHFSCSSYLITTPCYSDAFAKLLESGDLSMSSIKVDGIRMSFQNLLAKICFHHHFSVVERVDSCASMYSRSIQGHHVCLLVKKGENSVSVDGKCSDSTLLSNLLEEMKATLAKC
Sequence of UniProt P09110 (P09110 whole entry, looked up): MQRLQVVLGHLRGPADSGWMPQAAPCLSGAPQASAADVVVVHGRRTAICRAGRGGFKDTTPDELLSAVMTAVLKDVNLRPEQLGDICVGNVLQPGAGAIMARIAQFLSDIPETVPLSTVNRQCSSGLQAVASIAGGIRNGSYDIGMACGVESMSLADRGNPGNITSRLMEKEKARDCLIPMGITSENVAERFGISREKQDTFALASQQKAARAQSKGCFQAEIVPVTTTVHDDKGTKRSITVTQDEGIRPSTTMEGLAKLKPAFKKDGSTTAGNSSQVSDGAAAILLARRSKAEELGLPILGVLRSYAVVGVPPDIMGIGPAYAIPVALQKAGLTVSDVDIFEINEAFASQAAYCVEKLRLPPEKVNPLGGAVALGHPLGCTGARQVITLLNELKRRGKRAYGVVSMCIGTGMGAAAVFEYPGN

Row | Target | log2 fold change (lapatinib) | log2 fold change (pictilisib) | log2 fold change (crizotinib) | log2 fold change [1] | log2 fold change (duvelisib) | log2 fold change (gandotinib) | log2 fold change (tozasertib) | log2 fold change (doramapimod) | log2 fold change (bafetinib) | log2 fold change [2] | log2 fold change (nilotinib) | log2 fold change [3] | log2 fold change (dasatinib) | log2 fold change [4] | log2 fold change [5] | log2 fold change (quisinostat) | log2 fold change (tipifarnib) | log2 fold change [6] | log2 fold change [7] | log2 fold change [8]
1 | AIFM2 (UniProt Q9BRQ8) | 0.132 | -0.024 | 0.06 | -0.143 | 0.004 | 0.507 (active) | -0.014 | 0.307 | 0.086 | 0.089 | 0.057 | -0.006 | -0.072 | -0.03 | 0.024 | -0.105 | 0.411 (active) | -0.028 | -0.054 | 0
2 | AMPD3 isoform 4 (UniProt Q01432) | 0.037 | -0.015 | 0.014 | 0.109 | -0.053 | -0.057 | 0.001 | 0.002 | -0.002 | -0.047 | -0.002 | 0.027 | 0.014 | -0.021 | -0.013 | 0.038 | 0.032 | -0.012 | -0.017 | 0.012
3 | ABCD3 (UniProt P28288) | 0.179 | -0.019 | -0.063 | 0.014 | 0.019 | 0.079 | 0.098 | -0.002 | 0.027 | -0.006 | 0.019 | 0.093 | -0.063 | -0.184 | 0.031 | 0.074 | -0.025 | 0.016 | -0.054 | 0.087
4 | AFF4 (UniProt Q9UHB7) | 0.003 | -0.007 | -0.033 | 0.011 | 0.059 | 0.066 | 0 | 0 | 0.05 | 0.001 | -0.039 | -0.068 | 0.005 | 0.012 | 0.023 | 0.02 | 0.065 | 0.032 | -0.026 | 0.022
5 | ARGLU1 (UniProt Q9NWB6) | 0.038 | 0.013 | 0.043 | -0.062 | -0.023 | -0.119 | 0.045 | 0.019 | -0.014 | 0.013 | -0.012 | -0.007 | 0.058 | -0.018 | 0.096 | 0.022 | -0.043 | -0.133 | -0.012 | 0.016
6 | ASNS (UniProt P08243) | -0.019 | -0.012 | -0.042 | 0.013 | -0.001 | -0.051 | 0.011 | -0.01 | -0.033 | 0.002 | -0.004 | -0.008 | -0.039 | -0.018 | 0.025 | 0.027 | 0.017 | 0.027 | -0.01 | -0.028
7 | ACIN1 (UniProt E7EQT4) | -0.001 | -0.047 | -0.1 | -0.28 (active) | -0.021 | 0.047 | 0 | 0.068 | -0.063 | 0.032 | 0.033 | -0.032 | 0.043 | 0.006 | 0.195 | -0.087 | -0.021 | -0.072 | 0.041 | -0.039
8 | AGL (UniProt P35573) | -0.004 | 0 | -0.019 | 0.115 | -0.013 | -0.094 | 0.014 | 0.029 | -0.037 | -0.059 | -0.024 | -0.007 | -0.027 | -0.005 | 0.028 | -0.016 | 0.016 | 0.038 | 0.016 | -0.007
9 | ASPH (UniProt Q12797) | -0.035 | -0.012 | -0.025 | 0.048 | -0.022 | -0.04 | 0.037 | 0.008 | 0.029 | 0.005 | -0.033 | -0.025 | 0.089 | 0.011 | -0.019 | -0.02 | 0.004 | -0.005 | -0.009 | -0.013
10 | AP3D1 isoform 5 (UniProt O14617) | 0.008 | 0.01 | -0.02 | -0.061 | 0.023 | 0.05 | 0.019 | 0.059 | -0.042 | 0.081 | -0.001 | 0.018 | -0.043 | 0.002 | 0.003 | -0.002 | -0.002 | 0.016 | -0.007 | 0.03
11 | ALDH1L2 (UniProt Q3SY69) | 0.029 | -0.01 | -0.032 | -0.066 | 0.003 | 0.039 | 0.032 | 0.005 | -0.029 | 0.083 | -0.013 | 0.01 | -0.021 | 0.012 | 0.046 | -0.027 | 0.012 | 0.026 | 0.05 | -0.042
12 | ANXA11 (UniProt P50995) | -0.005 | -0.008 | 0.001 | -0.044 | -0.022 | 0.008 | 0.026 | 0.012 | -0.03 | 0.039 | 0.014 | -0.017 | -0.033 | -0.029 | 0.016 | 0.005 | -0.011 | -0.002 | 0.009 | 0.028
13 | ARFGAP1 (UniProt Q8N6T3) | 0.002 | 0.175 | 0.031 | -0.077 | -0.054 | 1.08 (active) | -0.011 | 0.202 | -0.157 | 0.202 | 0.159 | 0.1 | -0.03 | -0.016 | -0.043 | -0.004 | -0.475 (active) | 0.063 | -0.032 | -0.111
14 | ADAMTS5 (UniProt Q9UNA0) | -0.102 | -0.015 | -0.139 | -0.843 (active) | -0.004 | 0.332 | 0.011 | 0.04 | -0.211 | 0.33 | 0.003 | -0.062 | -0.01 | -0.011 | 0.014 | -0.222 | -0.041 | 0.016 | 0.031 | -0.083
15 | AKR1C2 (UniProt P52895) | -0.012 | -0.022 | -0.059 | -0.201 | 0.049 | 0.276 (active) | 0.014 | -0.011 | 0.108 | 0.18 | 0.02 | -0.031 | -0.006 | -0.009 | -0.045 | -0.043 | 0 | 0.019 | -0.039 | -0.034
16 | ACAA1 (UniProt P09110) | 0.017 | -0.005 | 0.014 | -0.015 | -0.014 | 0.056 | -0.043 | -0.001 | 0.045 | -0.011 | 0.035 | -0.019 | 0.014 | -0.007 | -0.027 | -0.026 | 0.011 | -0.001 | -0.016 | 0.009

Source: the supplement of paper PMC10849652
